Common to all, as to test: protein-binding microarray (PBM); PBM: ~300 nM protein, 6 mM HEPES pH 7.8, 80 mM KCl, 0.5 mM EDTA, 0.5 mM EGTA, 6% glycerol, 35 ng/ul poly-dIdC, 1% milk, 1 h, room temperature; Ap Aiptasia and Nv Nematostella (sea anemones) / Co Capsaspora / Aq Amphimedon (sponge) / Dm Drosophila / Hu human; RHD is the Rel homology domain; high values mean tight binding
Holding throughout (details): dsDNA, one strand shown

Assay [1] concerns the target T1, GST-Ap-NF-kB RHD (Exaiptasia pallida (Aiptasia), UniProt A0A913YAJ5 2-422).
T1 sequence: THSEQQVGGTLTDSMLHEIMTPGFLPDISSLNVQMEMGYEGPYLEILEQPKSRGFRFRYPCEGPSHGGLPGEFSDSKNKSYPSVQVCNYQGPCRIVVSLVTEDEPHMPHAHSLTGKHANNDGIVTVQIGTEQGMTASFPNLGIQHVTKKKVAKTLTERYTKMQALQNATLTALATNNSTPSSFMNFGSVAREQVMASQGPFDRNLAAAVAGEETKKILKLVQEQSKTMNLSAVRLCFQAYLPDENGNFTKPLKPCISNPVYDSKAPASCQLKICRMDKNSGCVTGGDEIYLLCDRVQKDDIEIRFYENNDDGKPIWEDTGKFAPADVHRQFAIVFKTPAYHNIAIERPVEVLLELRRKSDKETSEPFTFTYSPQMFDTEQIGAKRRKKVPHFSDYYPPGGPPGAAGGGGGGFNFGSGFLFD

Assay [2] addresses T2, GST-Nv-NF-kB (Cys allele) (Nematostella vectensis, UniProt E5G601 2-411).
T2 sequence: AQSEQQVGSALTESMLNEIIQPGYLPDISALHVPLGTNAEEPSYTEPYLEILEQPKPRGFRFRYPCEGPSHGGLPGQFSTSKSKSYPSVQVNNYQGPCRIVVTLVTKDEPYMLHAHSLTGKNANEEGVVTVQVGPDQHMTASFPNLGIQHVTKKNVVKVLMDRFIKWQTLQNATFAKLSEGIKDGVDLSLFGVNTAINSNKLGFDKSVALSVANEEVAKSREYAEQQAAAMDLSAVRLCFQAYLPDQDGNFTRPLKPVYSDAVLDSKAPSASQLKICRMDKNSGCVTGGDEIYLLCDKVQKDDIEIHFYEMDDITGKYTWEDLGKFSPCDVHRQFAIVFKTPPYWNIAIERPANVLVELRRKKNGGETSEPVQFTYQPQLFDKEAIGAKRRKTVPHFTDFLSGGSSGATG

Assay [3] has as its target T3, GST-Nv-NF-kB (Ser allele) (Nematostella vectensis, UniProt A7UNT2 2-411).
T3 sequence: T2 sequence with Q21R, C66S, S207N, E215Q, V217A, E225K, A268E, D399E

Assay [4] has as its target T4, GST-Co-NF-kB (Capsaspora owczarzaki, UniProt F1ARL5 200-546).
T4 sequence: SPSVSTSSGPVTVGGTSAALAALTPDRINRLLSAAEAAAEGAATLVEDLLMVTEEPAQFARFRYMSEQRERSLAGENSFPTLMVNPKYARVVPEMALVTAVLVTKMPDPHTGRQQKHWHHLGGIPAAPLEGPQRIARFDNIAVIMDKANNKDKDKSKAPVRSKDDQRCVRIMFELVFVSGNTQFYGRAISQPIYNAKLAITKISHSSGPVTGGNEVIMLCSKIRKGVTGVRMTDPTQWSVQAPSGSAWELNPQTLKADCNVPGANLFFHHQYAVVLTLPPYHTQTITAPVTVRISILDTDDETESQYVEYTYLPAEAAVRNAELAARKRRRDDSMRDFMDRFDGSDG

Assay [5] addresses T5, GST-Dm-Relish (Drosophila melanogaster, UniProt Q94527 99-473).
T5 sequence: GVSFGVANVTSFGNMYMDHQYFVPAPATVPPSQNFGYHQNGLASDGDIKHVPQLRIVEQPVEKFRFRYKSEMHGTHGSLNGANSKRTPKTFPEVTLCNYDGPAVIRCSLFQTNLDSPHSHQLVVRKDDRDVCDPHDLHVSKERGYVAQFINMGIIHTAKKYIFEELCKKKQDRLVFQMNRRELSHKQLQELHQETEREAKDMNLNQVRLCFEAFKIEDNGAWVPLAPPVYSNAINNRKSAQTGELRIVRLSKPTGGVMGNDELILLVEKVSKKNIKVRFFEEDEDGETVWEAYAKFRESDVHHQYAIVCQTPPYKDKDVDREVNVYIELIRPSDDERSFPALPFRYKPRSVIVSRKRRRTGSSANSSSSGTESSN

Assay [6] concerns the target T6, GST-Aq-NF-kB (Amphimedon queenslandica, UniProt A9Y5G7 2-389).
T6 sequence: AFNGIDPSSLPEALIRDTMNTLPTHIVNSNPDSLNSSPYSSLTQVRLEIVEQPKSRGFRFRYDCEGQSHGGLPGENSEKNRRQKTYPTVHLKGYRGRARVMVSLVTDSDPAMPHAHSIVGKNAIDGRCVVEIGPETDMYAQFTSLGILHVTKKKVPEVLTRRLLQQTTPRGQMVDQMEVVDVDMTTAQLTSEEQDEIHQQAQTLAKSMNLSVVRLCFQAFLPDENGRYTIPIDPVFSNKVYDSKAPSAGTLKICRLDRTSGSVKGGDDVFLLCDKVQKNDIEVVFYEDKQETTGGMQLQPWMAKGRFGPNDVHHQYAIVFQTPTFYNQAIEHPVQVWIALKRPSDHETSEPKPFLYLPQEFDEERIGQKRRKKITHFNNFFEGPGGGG

The target of assay [7] is GST-Hu-p50 (Homo sapiens, UniProt P19838 7-356).

Where a chain is given by its changes, count along the chain named.

Chain of GST-Hu-p50 (P19838 7-356): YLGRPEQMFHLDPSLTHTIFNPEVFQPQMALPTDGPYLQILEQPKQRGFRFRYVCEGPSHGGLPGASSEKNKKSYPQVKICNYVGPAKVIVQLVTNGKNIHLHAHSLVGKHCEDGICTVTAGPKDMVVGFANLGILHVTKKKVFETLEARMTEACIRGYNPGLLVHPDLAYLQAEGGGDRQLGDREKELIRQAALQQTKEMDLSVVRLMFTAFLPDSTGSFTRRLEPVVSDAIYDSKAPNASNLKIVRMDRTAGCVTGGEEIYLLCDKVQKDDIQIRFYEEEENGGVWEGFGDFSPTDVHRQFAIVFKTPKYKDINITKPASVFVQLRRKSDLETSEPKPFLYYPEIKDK

“CCGATTAACATCACAACTTCCCCTGATGTTAATCGGGTCTTGATTCGCTTGACGCTGCTG”: the binding signal was 6.77 z-score in assay [1]; 8.34 z-score in assay [2]; 9.8 z-score in assay [3]; 5.34 z-score in assay [4]; 6.89 z-score in assay [5]; 6.51 z-score in assay [6]. The binding signal in assay [7] amounted to 6.13 z-score.
For “CCGATTAACATCACGGGTTTTCCTGATGTTAATCGGGTCTTGATTCGCTTGACGCTGCTG”, the binding signal in assay [1] is 2.91 z-score; in assay [2], 2.73 z-score; in assay [3], 1.9 z-score; in assay [4], 1.18 z-score; in assay [5], 4.43 z-score; in assay [6] it was 4.99 z-score. This sequence also returned a binding signal in assay [7] of 2.29 z-score.
Turning to “CCGATTAACATCAAGAGATTCCCTGATGTTAATCGGGTCTTGATTCGCTTGACGCTGCTG”, the binding signal in assay [1] turned out to be 3.17 z-score; in assay [2] it was 3.88 z-score; in assay [3], 3.73 z-score; in assay [4], 2.46 z-score; in assay [5], 2.38 z-score; in assay [6] it was 4.06 z-score. The binding signal in assay [7] worked out at 2.78 z-score.
On to “CCGATTAACATCAGGGAAACACCTGATGTTAATCGGGTCTTGATTCGCTTGACGCTGCTG”, for which the binding signal in assay [1] is 5.49 z-score; in assay [2] it was 6.62 z-score; in assay [3], 6.01 z-score; in assay [4] it was 2.74 z-score; in assay [5], 6.92 z-score; in assay [6], 7.75 z-score. Moreover, the binding signal in assay [7] stood at 5.15 z-score.
In the case of “CCGATTAACATCAGGGAATCACCTGATGTTAATCGGGTCTTGATTCGCTTGACGCTGCTG”, the binding signal came out at 6.2 z-score in assay [1]; 6.62 z-score in assay [2]; 6.17 z-score in assay [3]; 2.45 z-score in assay [4]; 10.3 z-score in assay [5]; 6.99 z-score in assay [6]. The same sequence registered a binding signal in assay [7] of 5.35 z-score.
Consider “CCGATTAACATCACCCCTTCCCCTGATGTTAATCGGGTCTTGATTCGCTTGACGCTGCTG”, for which the binding signal in assay [1] worked out at 4.7 z-score; in assay [2], 3.88 z-score; in assay [3], 4.86 z-score; in assay [4] it was 5.6 z-score; in assay [5], 2.5 z-score; in assay [6], 3.85 z-score. In addition, in assay [7], the binding signal is 3.3 z-score.
“CCGATTAACATCAGGGGTATTTATGATGTTAATCGGGTCTTGATTCGCTTGACGCTGCTG”: the binding signal in assay [1] was determined as 5.75 z-score; in assay [2], 5.26 z-score; in assay [3], 5.54 z-score; in assay [4], 4.66 z-score; in assay [5], 3.79 z-score; in assay [6], 5.15 z-score. Further, the binding signal in assay [7] was 5.56 z-score.
Turning to “CCGATTAACATCACAAACCCCCCTGATGTTAATCGGGTCTTGATTCGCTTGACGCTGCTG”, the binding signal turned out to be 6.66 z-score in assay [1]; 4.96 z-score in assay [2]; 6.4 z-score in assay [3]; 3.99 z-score in assay [4]; 7.41 z-score in assay [5]; 5.34 z-score in assay [6]. Also, in assay [7], the binding signal came to 6.08 z-score.
As for “CCGATTAACATCAGGGGAGGGACTGATGTTAATCGGGTCTTGATTCGCTTGACGCTGCTG”, the binding signal in assay [1] was 4.36 z-score; in assay [2], 4.69 z-score; in assay [3], 4.55 z-score; in assay [4], 2.92 z-score; in assay [5], 3.83 z-score; in assay [6], 5.21 z-score. The binding signal in assay [7] was determined as 3.82 z-score.
Consider “CCGATTAACATCAAAAGTCCCCCTGATGTTAATCGGGTCTTGATTCGCTTGACGCTGCTG”, for which the binding signal was 8.58 z-score in assay [1]; 8.14 z-score in assay [2]; 8.36 z-score in assay [3]; 7.93 z-score in assay [4]; 9.15 z-score in assay [5]; 7.54 z-score in assay [6]. In assay [7], this sequence showed a binding signal of 6.72 z-score.
Turning to “CCGATTAACATCAGCTAATTCCCTGATGTTAATCGGGTCTTGATTCGCTTGACGCTGCTG”, the binding signal in assay [1] stood at 1.96 z-score; in assay [2] it was 3.33 z-score; in assay [3], 3.36 z-score; in assay [4], 1.82 z-score; in assay [5] it was 1.18 z-score; in assay [6], 3.15 z-score. Besides, the binding signal in assay [7] was 2.27 z-score.
Turning to “CCGATTAACATCAGGGGGAGATATGATGTTAATCGGGTCTTGATTCGCTTGACGCTGCTG”, the binding signal came out at 5.8 z-score in assay [1]; 5.33 z-score in assay [2]; 6.74 z-score in assay [3]; 8.37 z-score in assay [4]; 2.53 z-score in assay [5]; 4.8 z-score in assay [6]. Also, the binding signal in assay [7] is 5.93 z-score.

The record behind these values is paper PMC5700166.
